Hits are enriched below; roughly 2.9% of the tested compounds scored in any of these assays.
PfGluPho inh: PfG6PD (Plasmodium falciparum) enzyme inhibition; AID 504690; PfGluPho enzyme, NADPH resazurin-diaphorase fluorescence; inhibition, % at 20 µM; 350,000 compounds, 0.78% hits;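 active = inhibition reaching at least a set limit at 20 µM in the primary screen, cut at about 59% in these data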
H9c2 protect: modulators protecting cardiomyocytes from myocardial damage | H9c2 cardiomyocytes, H2O2 injury protection, ATPLite, 2 h | protection from H2O2 cell death, % at 20 µM | 360,000 compounds, 0.63% hits;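 active = compounds giving at least 50% protection of heart cells from peroxide-induced death in the single-dose screen, raw or plate-pattern-corrected value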
NadD block: inhibitors of Staphylococcus aureus NadD | 360,000 compounds, 0.78% hits | AID 602399 | purified NadD enzyme, colorimetric absorbance read-out | inhibition, % at 20 µM; in the data active = inhibition above about 26%
A3A deaminase: human APOBEC3A DNA deaminase inhibition; P31941; recombinant A3A, FAM/TAMRA ssDNA deamination fluorescence; inhibition, % at 20 µM; 330,000 compounds, 0.41% hits; AID 493011;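 active = at least 40% inhibition at 20 µM here, with at most 30% in a related deaminase screen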
Target sequence (P31941 whole entry, looked up): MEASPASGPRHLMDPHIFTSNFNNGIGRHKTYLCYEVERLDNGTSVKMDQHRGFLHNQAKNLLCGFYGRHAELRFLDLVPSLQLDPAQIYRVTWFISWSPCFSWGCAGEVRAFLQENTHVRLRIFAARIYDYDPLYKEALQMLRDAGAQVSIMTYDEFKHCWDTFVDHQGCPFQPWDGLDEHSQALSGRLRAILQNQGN
APOBEC3G inh: inhibitors of human APOBEC3G DNA deaminase; Q9HC16; recombinant A3G, ssDNA deamination FAM/TAMRA fluorescence; inhibition, % at 20 µM; 330,000 compounds, 0.28% hits; AID 493012;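 active = inhibition of at least 40% at 20 µM, with no more than 30% in the related APOBEC3A deaminase screen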
TAG inh: inhibitors of triacylglycerol accumulation; H9c2 cells, Nile Red lipid (TAG) fluorescence; cells loaded with 200 µM oleic acid; inhibition, % at 12.5 µM; 230,000 compounds, 0.66% hits; AID 651582;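 active = pattern-corrected inhibition of lipid staining of at least 50% with the nuclear-stain viability signal not falling by more than 50%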
Numbers stand for hits; 0 = inactive; - = no result given.

SMILES | PfGluPho inh | H9c2 protect | NadD block | A3A deaminase | APOBEC3G inh | TAG inh
Cc1ccc(C(=O)CCC(=O)Nc2ccc(C)cn2)cc1 | 0 | 0 | 0 | 0 | 0 | 0
Nc1ccn([C@@H]2O[C@H](C(=O)N3CCCN(Cc4ccccc4F)CC3)[C@@H](O)[C@H]2O)c(=O)n1 | - | - | 0 | - | - | -
Oc1ccc(N=C/C=C/c2cccc(Br)c2)cc1-c1nc2ccccc2s1 | 0 | 0 | 41 | 0 | 0 | -
Cc1ccc2[nH]c(C(=O)N/N=C/c3ccccc3O)c(C)c2c1 | 0 | 0 | 0 | 0 | 0 | -
Cc1ccc(OCC(=O)N/N=C/c2cccc3cccnc23)cc1 | 0 | 56 | 0 | 0 | 0 | 0
Cc1cc(NS(=O)(=O)c2ccc(NC(=O)/C=C/c3cccc(Cl)c3)cc2)no1 | 0 | 0 | 0 | 0 | 0 | 0
Cc1ccc(CN(C(=O)CNC(=O)c2cccs2)C(C(=O)NCC2CCCO2)c2ccccc2)cc1 (stereo not drawn) | 0 | 91 | 0 | 0 | 0 | -
O=C(CCSCCC(=O)NN=Cc1ccccc1O)NN=Cc1ccccc1O | 0 | 58 | 0 | - | - | 0
O=C(N/N=C/c1c(O)ccc2ccccc12)c1ccc[n+](CCO)c1 | 0 | 56 | 0 | 0 | 0 | -
O=C(CCCCCNC(=O)c1ccccc1)N/N=C/c1ccccc1O | 0 | 0 | 0 | 0 | 0 | 0
CCC1=NN(C(=O)C(=O)Nc2ccc(OC)cc2)C(O)(C(F)(F)F)C1 (stereo not drawn) | 0 | 0 | 0 | 0 | 0 | -
CC(Oc1cccc(Br)c1)C(=O)NNC(=O)c1ccccn1 (stereo not drawn) | 0 | 79.1 | 0 | 0 | 0 | 0
Cc1ccc(P(=O)(c2ccc(C)cc2)[C@@H](NC(c2ccccc2)c2ccccc2)c2ccccc2)cc1 | - | - | 0 | - | - | -
Cc1ccc(-c2nn(-c3ccccc3)cc2C=C2SC(=S)N(CCS(=O)(=O)O)C2=O)cc1 | - | 0 | 30 | - | - | 0
COc1ccc(CNC(=O)COC(=O)CCc2c[nH]c3ccccc23)cc1 | 0 | 0 | 0 | 0 | 0 | 0
O=C(COc1cccc([N+](=O)[O-])c1)N/N=C/c1ccco1 | 0 | 0 | 0 | 0 | 0 | 0
C=C1C(=O)C=C2CN(C(=O)c3ccccc3)[C@@](Cc3ccc(F)cc3)(C(=O)OC)[C@@H]12 | 72 | 0 | 0 | 0 | 0 | 0
CCn1ncc2c1C(=O)NC1c3ccccc3C(=O)N21 (stereo not drawn) | 0 | 59.1 | 0 | 0 | 0 | 0
O=C(N/N=C/c1ccc(-c2ccccc2[N+](=O)[O-])o1)c1cncc(Br)c1 | 0 | 0 | 0 | 0 | 0 | -
O=C(CN1C(=O)CNC1=O)Nc1cc(Cl)cc(Cl)c1 | 0 | 0 | 0 | 0 | 0 | 0
O=C(N[C@@H]1C/C=C\C[C@@H](CC(=O)N(CCO)Cc2ccccc2)C(=O)N[C@@H](c2ccccc2)COC1=O)OCC1c2ccccc2-c2ccccc21 | 0 | 0 | 0 | 0 | 0 | 0
COc1ccc(OC)c(Nc2nc(N)nc(-c3cc4ccccc4o3)n2)c1 | 0 | 56 | 0 | 0 | 0 | 0
COc1ccc(CCNC(=O)c2cc(C(=O)c3cc(C)ccc3O)cn(CCc3ccc(OC)cc3)c2=O)cc1 | 0 | 65 | 0 | 0 | 0 | -
O=C(Nc1ccccc1)N(c1ccccc1)C1C=CS(=O)(=O)C1 (stereo not drawn) | 0 | 0 | 0 | 0 | 0 | 0
CC(=O)NNC(=S)Nc1cc(S(=O)(=O)N(C)C)ccc1C | 0 | 0 | 0 | 0 | 0 | 0
SMILES | PfGluPho inh | H9c2 protect | NadD block | A3A deaminase | APOBEC3G inh | TAG inh
COc1cc(NS(=O)(=O)c2ccc(NC(=S)NC(=O)c3sc4ccccc4c3Cl)cc2)nc(OC)n1 | 0 | 0 | 0 | - | - | -
O=C(NC1CCCCC1)C(c1cccs1)N(Cc1cccs1)C(=O)c1cccs1 (stereo not drawn) | 0 | 0 | 0 | 0 | 0 | 0
Cc1ccc(NC(=O)c2cc3ccccc3cc2O)cc1 | 0 | 0 | 0 | 0 | 0 | -
COc1cc(/C=N/Nc2nc(Nc3ccccc3)nc(-n3nc(C)cc3C)n2)cc(OC)c1OC | 0 | 0 | 0 | 0 | 0 | -
CN1/C(=C\C(=O)COC(=O)c2ccc(O)c(O)c2)C(C)(C)c2ccccc21 | 0 | - | - | 0 | 0 | -
C/C(=N/Nc1ccc(C(=O)c2c(C)cc3ccccn23)cc1[N+](=O)[O-])c1ccc(O)cc1 | 0 | 0 | 32 | - | - | 0
COc1ccc(/C=N/NC(=O)c2cccnc2)cc1CN1CCc2ccccc2C1 | 0 | 69 | 0 | 0 | 0 | 0
CCOC(=O)c1c(C)[nH]c(C)c1S(=O)(=O)NCc1cc(C)ccc1C | 0 | 0 | 0 | 0 | 0 | -
Nc1ccc(C(=O)O)c(O)c1 | 0 | 0 | 0 | 0 | 0 | 0
CCCCN(Cc1nc2ccccc2c(=O)[nH]1)C(=O)COc1ccc(F)cc1Cl | 0 | 0 | 0 | 0 | 0 | 0

Screens from PubChem BioAssay.
